# Results: PubChem BioAssay (NCATS)
# Records with an inconclusive call do not appear. A call without a number means that no potency is given here. Unmarked numbers belong to inactive results. Activity calls are given as the source filed them. Unless noted, calls follow the shape of the dose curve; as a rule, active = well fitted curve in the direction sought with a large enough effect; inconclusive = small, poorly fitted or top-dose-only effect, or another doubt; inactive = no such curve, though single readings can be large; an effect the other way counts as inactive or inconclusive.
# Key:
# [1] = target: Voltage-gated inwardly rectifying potassium channel KCNH2 (Homo sapiens) (UniProt Q12809); assay: qHTS Assay for Small Molecule Inhibitors of the Human hERG Channel Activity (AID 588834);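 also: lower thallium flux fluorescence means stronger hERG block; nearly all actives have a fitted effect of over 50% in size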; also: potency is read from the fitted curve at half-maximal effect
# Chain of Voltage-gated inwardly rectifying potassium channel KCNH2 (Homo sapiens) (Q12809 whole entry, looked up): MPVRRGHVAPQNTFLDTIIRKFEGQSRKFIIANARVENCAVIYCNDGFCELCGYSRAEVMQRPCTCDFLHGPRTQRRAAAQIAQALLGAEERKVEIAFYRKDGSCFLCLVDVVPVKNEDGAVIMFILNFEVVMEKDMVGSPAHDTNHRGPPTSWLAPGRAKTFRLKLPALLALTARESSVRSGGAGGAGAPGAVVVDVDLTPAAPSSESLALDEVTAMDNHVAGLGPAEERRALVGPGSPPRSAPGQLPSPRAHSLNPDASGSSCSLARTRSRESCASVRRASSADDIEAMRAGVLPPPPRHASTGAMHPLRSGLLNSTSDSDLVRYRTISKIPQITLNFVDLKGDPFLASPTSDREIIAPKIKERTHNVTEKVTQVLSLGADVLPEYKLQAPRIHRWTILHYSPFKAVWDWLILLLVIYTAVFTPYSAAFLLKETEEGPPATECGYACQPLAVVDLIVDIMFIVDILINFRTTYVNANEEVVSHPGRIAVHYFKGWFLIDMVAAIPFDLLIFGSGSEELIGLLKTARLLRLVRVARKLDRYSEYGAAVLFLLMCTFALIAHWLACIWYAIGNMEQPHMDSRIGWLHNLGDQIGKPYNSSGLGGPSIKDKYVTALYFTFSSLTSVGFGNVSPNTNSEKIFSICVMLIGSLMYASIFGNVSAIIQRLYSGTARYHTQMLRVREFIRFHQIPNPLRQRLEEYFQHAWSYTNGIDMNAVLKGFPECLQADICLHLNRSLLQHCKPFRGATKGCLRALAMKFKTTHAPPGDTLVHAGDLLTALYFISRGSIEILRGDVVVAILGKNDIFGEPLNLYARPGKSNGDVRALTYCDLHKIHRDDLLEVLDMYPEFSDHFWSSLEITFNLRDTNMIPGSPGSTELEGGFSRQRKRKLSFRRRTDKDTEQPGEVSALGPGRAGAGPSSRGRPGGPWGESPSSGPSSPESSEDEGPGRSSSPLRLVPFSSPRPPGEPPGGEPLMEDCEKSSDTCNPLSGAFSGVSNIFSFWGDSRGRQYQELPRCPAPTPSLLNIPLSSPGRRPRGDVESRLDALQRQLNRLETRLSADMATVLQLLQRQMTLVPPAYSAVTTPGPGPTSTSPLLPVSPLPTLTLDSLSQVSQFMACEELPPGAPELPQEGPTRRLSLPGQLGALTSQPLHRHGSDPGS
# How it was run: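 Measured: FluxOR fluorescence after thallium stimulation in U2OS cells transduced with hERG by baculovirus. Compounds pre-incubated around 10 min; medium Opti-MEM with 2% FCS. AC50 from Hill equation.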
# [2] = target: Luciferin 4-monooxygenase (Photinus pyralis) (UniProt P08659); assay: Biochemical firefly luciferase enzyme assay for NPC (AID 624030); also: nearly all actives have a fitted effect of over 70% in size; also: potency is read from the fitted curve at half-maximal effect
# Chain of Luciferin 4-monooxygenase (Photinus pyralis) (P08659 whole entry, looked up): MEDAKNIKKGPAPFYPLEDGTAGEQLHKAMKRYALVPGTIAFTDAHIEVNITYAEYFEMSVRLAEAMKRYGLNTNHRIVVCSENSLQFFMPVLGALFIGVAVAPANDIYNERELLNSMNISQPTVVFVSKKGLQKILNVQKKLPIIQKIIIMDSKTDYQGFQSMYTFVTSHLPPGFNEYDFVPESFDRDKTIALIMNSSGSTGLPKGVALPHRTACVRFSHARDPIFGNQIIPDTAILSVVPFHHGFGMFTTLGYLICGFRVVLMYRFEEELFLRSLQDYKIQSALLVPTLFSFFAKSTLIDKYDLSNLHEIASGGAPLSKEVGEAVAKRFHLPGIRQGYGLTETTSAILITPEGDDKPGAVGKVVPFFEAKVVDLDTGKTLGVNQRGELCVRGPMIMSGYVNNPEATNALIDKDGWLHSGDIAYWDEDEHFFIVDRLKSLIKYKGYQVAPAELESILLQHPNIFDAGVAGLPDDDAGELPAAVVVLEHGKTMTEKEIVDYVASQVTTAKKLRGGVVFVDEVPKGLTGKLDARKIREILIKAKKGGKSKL
# How it was run: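 Direct inhibition of firefly luciferase enzyme (10 nM final, 50 mM Tris Acetate) assessed by luminescence within 5 minutes. Percent activity scaled between DMSO and PTC124 positive control, with concentration-effect curves classified by fit quality and response.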
# [3] = S16 Schwann cell viability assay (CellTiter-Glo assay) (AID 624031);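 also: native untransfected S16 rat Schwann cells; cellular ATP luminescence as a viability measure; series mostly up to about 58 µM; nearly all actives have a fitted effect of over 70% in size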
# How it was run: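 Cells were seeded at 500-750 per well in phenol red-free DMEM with 10% FBS and left overnight. Compounds or DMSO were pinned in, incubation ran 24 h at 37 °C/5% CO2, then CellTiter-Glo reagent was added and luminescence measured.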
# [4] = S16 Schwann cell PMP22 intronic element beta-lactamase assay (AID 624044; calls by dose curve; also: nearly all actives have a fitted effect of over 15% in size)
# How it was run: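 Rat S16 Schwann cells with beta-Lac driven by a PMP22 intronic element, compound-treated 24 h at 37 °C. LiveBLAzer FRET B/G read: 460 nm normalized to potassium clavulanate vs DMSO; 535 nm FRET as viability; concentration-effect curves classified.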
# [5] = S16 Schwann cell PMP22 intronic element firefly luciferase assay (AID 624032); also: nearly all actives have a fitted effect of over 30% in size; also: potency is read from the fitted curve at half-maximal effect
# How it was run: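 Luciferase reporter of PMP22 intronic-element expression in stably transfected S16 rat Schwann cells, read by ONE-Glo luminescence after 24 h compound exposure at 37 C. Activity scaled between DMSO (0%) and positive-control PTC124; concentration-effect curves quality-classified.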
# [6] = qHTS assay for small molecule agonists of the antioxidant response element (ARE) signaling pathway (AID 651741; active = well fitted activation curve with a large enough effect in the signal ratio; the % refers to the signal ratio; also: potency is read from the fitted curve at half-maximal effect)
# How it was run: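 Quantitative HTS in HepG2 cells stably expressing an ARE-beta-lactamase reporter; 16 h compound exposure at 37 C, followed by 2 h room-temperature incubation with LiveBLAzer B/G FRET substrate and fluorescence measurement.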
# [7] = qHTS assay for small molecule activators of the p53 signaling pathway (AID 651743; active = well fitted activation curve with a large enough effect in the signal ratio, not every such curve was filed as active; the % refers to the signal ratio; also: series mostly up to about 92 µM); conditions: HCT-116 p53RE-bla, beta-lactamase FRET ratio, 16 h; stronger effect = higher value
# How it was run: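 Read-out is fluorescence intensity from the LiveBLAzer B/G FRET substrate, added for 2 hours at room temperature after HCT-116 p53RE-bla cells had been incubated with compounds for 16 hours at 37 C.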
structure (smiles),measurement,setting,value
COc1cc(O)cc(O)c1,Potency,[1],inactive
same,Potency,[2],inactive
same,outcome,[3],inactive
same,outcome,[4],inactive
CN1CCN(C(=O)C2CCCCC2)CC1,Potency,[1],inactive
same,outcome,[3],inactive
same,Potency,[5],inactive
CC(C)C[C@@H](N)C(=O)O,Potency,[1],inactive
same,Potency,[2],inactive
same,outcome,[3],inactive
same,outcome,[4],inactive
CC(=O)Nc1ccc(OCCOCCOc2ccc(NC(C)=O)cc2)cc1,Potency,[1],inactive
same,Potency,[2],inactive
same,outcome,[3],inactive
same,outcome,[4],inactive
O=C1CC[C@@H](C(=O)O)N1,Potency,[1],inactive
same,outcome,[3],inactive
CCCCCCCCCCCCCCCCN,Potency,[1],inactive
same,Potency,[2],inactive
same,outcome,[3],inactive
same,Potency,[5],inactive
same,outcome,[4],inactive
Nc1ccc(C(=O)Oc2ccccc2)c(O)c1,Potency,[1],inactive
same,Potency,[2],6.42 µM (active)
same,outcome,[3],inactive
same,outcome,[4],inactive
NS(=O)(=O)c1cc(-c2nn[nH]n2)c(NCc2cccs2)cc1Cl,Potency,[1],inactive
same,outcome,[3],inactive
CN/C(=C\[N+](=O)[O-])NCCSCc1csc(CN(C)C)n1,Potency,[1],inactive
same,Potency,[5],inactive
Cc1c(NC(=O)c2cccnc2)c(=O)n(-c2ccccc2)n1C,Potency,[2],inactive
same,outcome,[3],inactive
CCc1nnc(NS(=O)(=O)c2ccc(N)cc2)s1,Potency,[1],inactive
same,outcome,[3],inactive
same,outcome,[4],inactive
O=C(/C=C/c1ccccc1)OCc1ccccc1,outcome,[3],inactive
same,Potency,[5],inactive
NS(=O)(=O)c1ccc(C(=O)O)cc1,Potency,[1],inactive
same,Potency,[5],inactive
N[C@@H](Cc1ccc(O)cc1)C(=O)O,outcome,[3],inactive
same,Potency,[5],inactive
same,outcome,[4],inactive
Cc1cccc(Nc2ccccc2C(=O)O)c1C,Potency,[1],inactive
same,outcome,[3],inactive
same,Potency,[5],inactive
same,Potency,[6],61.1 µM (active)
O=C(CCBr)N1CCN(C(=O)CCBr)CC1,outcome,[3],inactive
same,Potency,[5],inactive
same,outcome,[4],inactive
O=S1(=O)OC(c2ccc(O)cc2)(c2ccc(O)cc2)c2ccccc21,Potency,[1],inactive
same,outcome,[3],inactive
same,Potency,[5],10.2 µM (active)
same,outcome,[4],inactive
CCN(CC)CC1CCCCN1CC(=O)N1c2ccccc2C(=O)Nc2cccnc21 (centres undefined),outcome,[3],inactive
same,outcome,[4],inactive
CN(C/C=C/C#CC(C)(C)C)Cc1cccc2ccccc12,Potency,[1],12.6 µM (active)
same,outcome,[3],inactive
same,outcome,[4],inactive
O=c1[nH]cnc2nc[nH]c12,Potency,[1],inactive
same,outcome,[3],inactive
same,Potency,[5],inactive
CCS(=O)(=O)CCn1c([N+](=O)[O-])cnc1C,Potency,[2],inactive
same,outcome,[3],inactive
same,Potency,[5],inactive
same,outcome,[4],inactive
O=C1c2ccccc2S(=O)(=O)N1CCCCN1CCN(c2ncccn2)CC1,Potency,[2],inactive
same,outcome,[3],inactive
Nc1ncnc(Nc2ccccc2)n1,Potency,[1],inactive
same,outcome,[3],inactive
same,Potency,[5],inactive
CC[N+](CC)(CC(=O)Nc1c(C)cccc1C)Cc1ccccc1,Potency,[1],inactive
same,outcome,[3],inactive
same,Potency,[6],inactive
same,activation,[7],-6.37%
